# Experimental data taken from PMC7862700, “An all-to-all approach to the identification of sequence-specific readers for epigenetic DNA modifications on cytosine”.
# Legend:
# Assay in all cases: DAPPL (digital affinity profiling via proximity ligation, sequencing); 10 mM Tris-HCl pH 7.5, 50 mM NaCl, 1 mM DTT, 4% glycerol, room temperature, 30 min; GST-TFs on glutathione beads, 16-mer random dsDNA library, 0.1% formaldehyde crosslink after washing; high values mean tight binding
# FLI1 = target: T1, FLI1 (Homo sapiens, UniProt Q01543 1-452); settings: protein: recombinant; tags: N-terminal GST; dsDNA, one strand shown
# T1 sequence: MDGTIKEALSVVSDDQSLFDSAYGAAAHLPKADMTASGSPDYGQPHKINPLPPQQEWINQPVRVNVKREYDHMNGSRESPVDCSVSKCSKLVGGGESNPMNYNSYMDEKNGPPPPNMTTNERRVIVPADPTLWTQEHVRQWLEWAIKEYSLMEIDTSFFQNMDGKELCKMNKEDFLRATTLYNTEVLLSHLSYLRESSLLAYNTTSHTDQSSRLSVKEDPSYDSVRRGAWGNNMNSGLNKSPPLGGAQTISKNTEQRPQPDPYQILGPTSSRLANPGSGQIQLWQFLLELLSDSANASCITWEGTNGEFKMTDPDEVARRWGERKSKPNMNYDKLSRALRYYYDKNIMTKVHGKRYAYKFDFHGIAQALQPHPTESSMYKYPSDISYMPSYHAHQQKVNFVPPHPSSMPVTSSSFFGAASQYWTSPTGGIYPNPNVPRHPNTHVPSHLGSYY
# Method in brief: (§1)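 Yeast served to express human transcription factors as GST fusions, which were then captured on glutathione beads and labelled with DNA barcodes. Pooled with a tag-only sample, they were incubated with 200 nmole of a 16-mer random double-stranded DNA library for 30 min at room temperature in Tris/NaCl/DTT/glycerol buffer, washed, crosslinked with 0.1% formaldehyde, ligated by proximity, amplified by PCR and sequenced. Dividing each hexamer's read frequency for a factor by its frequency for the tag-only sample gives the binding signal.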
# ELK1 = target: T2, ELK1 (Homo sapiens, UniProt P19419 1-428); settings: protein: recombinant; tags: N-terminal GST; dsDNA, one strand shown
# T2 sequence: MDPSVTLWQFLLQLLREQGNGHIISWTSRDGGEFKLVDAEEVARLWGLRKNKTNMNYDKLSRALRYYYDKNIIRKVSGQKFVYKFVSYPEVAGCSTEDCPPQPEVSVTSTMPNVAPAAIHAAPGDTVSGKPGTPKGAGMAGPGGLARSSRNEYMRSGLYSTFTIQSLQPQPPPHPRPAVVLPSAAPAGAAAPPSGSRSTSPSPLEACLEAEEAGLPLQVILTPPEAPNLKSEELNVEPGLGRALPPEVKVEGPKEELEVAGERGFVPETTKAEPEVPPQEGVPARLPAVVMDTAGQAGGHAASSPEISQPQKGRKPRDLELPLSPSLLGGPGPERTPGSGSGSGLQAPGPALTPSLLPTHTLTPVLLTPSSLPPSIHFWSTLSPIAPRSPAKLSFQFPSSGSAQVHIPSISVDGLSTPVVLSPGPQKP
# Method in brief: as §1
# GABPA = target: T3, GABPA (Homo sapiens, UniProt Q06546 1-454); settings: protein: recombinant; tags: N-terminal GST; dsDNA, one strand shown
# T3 sequence: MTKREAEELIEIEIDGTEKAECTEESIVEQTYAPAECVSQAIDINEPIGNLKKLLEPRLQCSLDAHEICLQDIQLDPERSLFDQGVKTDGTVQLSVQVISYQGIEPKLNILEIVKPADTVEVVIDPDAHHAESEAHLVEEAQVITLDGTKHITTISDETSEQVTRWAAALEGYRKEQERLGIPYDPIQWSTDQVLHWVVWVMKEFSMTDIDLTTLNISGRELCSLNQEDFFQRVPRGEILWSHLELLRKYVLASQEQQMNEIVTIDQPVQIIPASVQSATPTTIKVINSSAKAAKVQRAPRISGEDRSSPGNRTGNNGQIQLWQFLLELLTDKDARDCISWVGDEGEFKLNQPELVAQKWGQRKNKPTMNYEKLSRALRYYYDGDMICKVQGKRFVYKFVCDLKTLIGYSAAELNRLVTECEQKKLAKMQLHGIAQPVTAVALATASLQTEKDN
# Method in brief: as §1
# ERG = target: T4, ERG (Homo sapiens, UniProt P11308 1-479); settings: protein: recombinant; tags: N-terminal GST; dsDNA, one strand shown
# T4 sequence: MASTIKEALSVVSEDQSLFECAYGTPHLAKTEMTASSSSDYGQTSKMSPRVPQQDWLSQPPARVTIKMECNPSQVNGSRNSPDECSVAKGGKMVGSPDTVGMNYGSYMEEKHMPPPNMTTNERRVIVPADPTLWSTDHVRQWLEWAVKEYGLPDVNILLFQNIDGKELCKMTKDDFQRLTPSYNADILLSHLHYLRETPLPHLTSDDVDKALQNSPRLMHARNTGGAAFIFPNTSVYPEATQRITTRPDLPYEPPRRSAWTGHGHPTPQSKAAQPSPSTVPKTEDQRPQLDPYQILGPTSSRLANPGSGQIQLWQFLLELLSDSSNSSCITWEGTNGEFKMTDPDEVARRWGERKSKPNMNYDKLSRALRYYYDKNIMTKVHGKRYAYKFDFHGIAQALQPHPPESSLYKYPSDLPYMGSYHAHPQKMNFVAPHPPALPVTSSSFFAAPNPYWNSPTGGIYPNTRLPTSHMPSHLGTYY
# Method in brief: as §1
# ELF1 = ELF1 (Homo sapiens, UniProt P32519 1-619); settings: protein: recombinant; tags: N-terminal GST; dsDNA, one strand shown
# Chain of ELF1 (P32519 whole entry): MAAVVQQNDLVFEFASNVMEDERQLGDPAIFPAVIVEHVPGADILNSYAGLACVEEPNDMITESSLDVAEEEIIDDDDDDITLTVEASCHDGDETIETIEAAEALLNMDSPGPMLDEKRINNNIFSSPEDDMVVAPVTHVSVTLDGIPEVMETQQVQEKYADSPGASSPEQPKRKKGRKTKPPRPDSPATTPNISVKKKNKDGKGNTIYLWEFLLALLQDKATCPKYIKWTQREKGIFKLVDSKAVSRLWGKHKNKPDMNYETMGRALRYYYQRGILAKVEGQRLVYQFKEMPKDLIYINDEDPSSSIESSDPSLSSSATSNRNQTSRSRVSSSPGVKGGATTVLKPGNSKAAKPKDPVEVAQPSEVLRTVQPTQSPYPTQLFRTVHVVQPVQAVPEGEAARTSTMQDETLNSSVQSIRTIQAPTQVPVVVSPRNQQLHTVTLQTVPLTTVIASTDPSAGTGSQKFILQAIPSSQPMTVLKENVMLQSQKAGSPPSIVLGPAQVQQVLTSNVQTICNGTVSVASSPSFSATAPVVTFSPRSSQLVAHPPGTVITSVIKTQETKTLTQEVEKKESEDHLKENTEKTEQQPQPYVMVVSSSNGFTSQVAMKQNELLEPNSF
# Method in brief: as §1
# EHF = target: T5, EHF (Homo sapiens, UniProt Q9NZC4 1-300); settings: protein: recombinant; tags: N-terminal GST; dsDNA, one strand shown
# T5 sequence: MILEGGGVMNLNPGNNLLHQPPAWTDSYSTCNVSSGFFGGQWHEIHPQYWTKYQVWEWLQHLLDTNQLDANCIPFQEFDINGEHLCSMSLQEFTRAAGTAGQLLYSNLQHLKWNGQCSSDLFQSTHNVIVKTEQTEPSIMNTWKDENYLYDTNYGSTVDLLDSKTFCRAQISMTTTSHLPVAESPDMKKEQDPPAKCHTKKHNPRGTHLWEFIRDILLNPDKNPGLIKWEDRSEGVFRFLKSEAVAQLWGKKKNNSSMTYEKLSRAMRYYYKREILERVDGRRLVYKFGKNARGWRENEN
# Method in brief: as §1
# SPI1 = SPI1 (Homo sapiens, UniProt P17947 1-270); settings: protein: recombinant; tags: N-terminal GST; dsDNA, one strand shown
# Method in brief: as §1
# SPIB = SPIB (Homo sapiens, UniProt Q01892 1-262); settings: protein: recombinant; tags: N-terminal GST; dsDNA, one strand shown
# Chain of SPIB (Q01892 whole entry): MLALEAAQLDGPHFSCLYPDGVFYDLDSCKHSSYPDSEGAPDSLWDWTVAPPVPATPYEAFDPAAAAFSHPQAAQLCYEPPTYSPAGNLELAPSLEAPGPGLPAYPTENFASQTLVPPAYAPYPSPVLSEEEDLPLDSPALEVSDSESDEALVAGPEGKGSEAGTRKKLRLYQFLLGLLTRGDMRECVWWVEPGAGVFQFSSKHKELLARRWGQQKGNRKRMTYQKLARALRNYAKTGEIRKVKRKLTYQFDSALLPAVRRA
# Method in brief: as §1
# ELK3 = target: T6, ELK3 (Homo sapiens, UniProt P41970 1-407); settings: protein: recombinant; tags: N-terminal GST; dsDNA, one strand shown
# T6 sequence: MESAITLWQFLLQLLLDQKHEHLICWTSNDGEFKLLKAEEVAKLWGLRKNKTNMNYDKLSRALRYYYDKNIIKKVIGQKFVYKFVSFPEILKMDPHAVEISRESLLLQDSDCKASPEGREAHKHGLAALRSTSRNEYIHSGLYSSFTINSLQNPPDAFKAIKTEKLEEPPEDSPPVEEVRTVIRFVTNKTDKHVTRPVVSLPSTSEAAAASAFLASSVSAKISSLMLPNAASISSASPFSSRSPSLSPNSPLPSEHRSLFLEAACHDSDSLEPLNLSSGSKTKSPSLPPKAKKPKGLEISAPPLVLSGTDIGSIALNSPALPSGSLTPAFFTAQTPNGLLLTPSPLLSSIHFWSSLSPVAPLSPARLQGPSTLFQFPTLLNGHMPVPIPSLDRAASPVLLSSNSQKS
# Method in brief: as §1
# FEV = target: T7, FEV (Homo sapiens, UniProt Q99581 1-238); settings: protein: recombinant; tags: N-terminal GST; dsDNA, one strand shown
# T7 sequence: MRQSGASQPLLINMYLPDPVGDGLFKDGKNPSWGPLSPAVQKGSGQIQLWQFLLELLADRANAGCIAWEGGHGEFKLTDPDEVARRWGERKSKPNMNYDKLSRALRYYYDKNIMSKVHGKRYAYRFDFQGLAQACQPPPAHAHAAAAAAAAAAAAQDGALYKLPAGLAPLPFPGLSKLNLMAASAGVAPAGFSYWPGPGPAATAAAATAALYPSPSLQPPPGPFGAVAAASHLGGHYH
# Method in brief: as §1
# ETV5 = ETV5 (Homo sapiens, UniProt P41161 1-510); settings: protein: recombinant; tags: N-terminal GST; dsDNA, one strand shown
# Chain of ETV5 (P41161 whole entry): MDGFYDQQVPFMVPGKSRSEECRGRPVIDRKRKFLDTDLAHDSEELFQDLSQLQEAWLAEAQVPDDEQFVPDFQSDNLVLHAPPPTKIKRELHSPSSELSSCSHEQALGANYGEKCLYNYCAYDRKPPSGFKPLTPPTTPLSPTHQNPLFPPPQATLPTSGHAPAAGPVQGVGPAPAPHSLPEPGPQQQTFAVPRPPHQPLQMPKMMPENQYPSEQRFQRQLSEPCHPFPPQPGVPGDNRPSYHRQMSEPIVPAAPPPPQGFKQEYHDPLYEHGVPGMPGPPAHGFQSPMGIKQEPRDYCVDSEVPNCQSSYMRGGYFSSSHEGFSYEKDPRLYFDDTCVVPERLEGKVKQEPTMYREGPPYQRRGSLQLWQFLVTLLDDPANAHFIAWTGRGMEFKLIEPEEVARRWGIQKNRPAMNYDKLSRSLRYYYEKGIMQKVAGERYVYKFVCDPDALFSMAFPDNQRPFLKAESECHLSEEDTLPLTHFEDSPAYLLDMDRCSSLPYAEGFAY
# Method in brief: as §1
# HSF1 = HSF1 (Homo sapiens, UniProt Q00613 1-529); settings: protein: recombinant; tags: N-terminal GST; chain copies: 3; dsDNA, one strand shown
# Chain of HSF1 (Q00613 whole entry): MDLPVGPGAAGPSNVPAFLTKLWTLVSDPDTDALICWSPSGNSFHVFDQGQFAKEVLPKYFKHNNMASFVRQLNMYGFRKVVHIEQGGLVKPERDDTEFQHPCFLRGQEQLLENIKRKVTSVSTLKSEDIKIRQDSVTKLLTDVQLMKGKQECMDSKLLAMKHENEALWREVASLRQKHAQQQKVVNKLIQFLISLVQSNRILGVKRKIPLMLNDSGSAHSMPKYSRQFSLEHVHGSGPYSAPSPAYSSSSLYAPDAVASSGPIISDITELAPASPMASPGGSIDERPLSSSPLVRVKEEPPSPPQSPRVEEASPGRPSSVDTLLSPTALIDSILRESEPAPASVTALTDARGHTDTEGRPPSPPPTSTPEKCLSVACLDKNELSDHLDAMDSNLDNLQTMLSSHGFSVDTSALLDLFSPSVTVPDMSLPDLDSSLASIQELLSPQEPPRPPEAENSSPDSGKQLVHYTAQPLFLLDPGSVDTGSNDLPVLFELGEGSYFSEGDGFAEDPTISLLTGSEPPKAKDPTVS
# Method in brief: as §1
# SPIC = target: T8, SPIC (Homo sapiens, UniProt Q8N5J4 1-248); settings: protein: recombinant; tags: N-terminal GST; dsDNA, one strand shown
# T8 sequence: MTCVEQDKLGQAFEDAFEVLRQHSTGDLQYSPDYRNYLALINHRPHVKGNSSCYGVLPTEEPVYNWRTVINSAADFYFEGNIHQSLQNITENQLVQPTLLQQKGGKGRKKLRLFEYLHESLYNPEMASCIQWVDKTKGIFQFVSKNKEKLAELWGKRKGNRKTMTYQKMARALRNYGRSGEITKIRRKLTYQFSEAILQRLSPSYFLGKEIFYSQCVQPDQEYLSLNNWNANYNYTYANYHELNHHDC
# Method in brief: as §1
# ELF4 = ELF4 (Homo sapiens, UniProt Q99607 1-663); settings: protein: recombinant; tags: N-terminal GST; dsDNA, one strand shown
# Chain of ELF4 (Q99607 whole entry): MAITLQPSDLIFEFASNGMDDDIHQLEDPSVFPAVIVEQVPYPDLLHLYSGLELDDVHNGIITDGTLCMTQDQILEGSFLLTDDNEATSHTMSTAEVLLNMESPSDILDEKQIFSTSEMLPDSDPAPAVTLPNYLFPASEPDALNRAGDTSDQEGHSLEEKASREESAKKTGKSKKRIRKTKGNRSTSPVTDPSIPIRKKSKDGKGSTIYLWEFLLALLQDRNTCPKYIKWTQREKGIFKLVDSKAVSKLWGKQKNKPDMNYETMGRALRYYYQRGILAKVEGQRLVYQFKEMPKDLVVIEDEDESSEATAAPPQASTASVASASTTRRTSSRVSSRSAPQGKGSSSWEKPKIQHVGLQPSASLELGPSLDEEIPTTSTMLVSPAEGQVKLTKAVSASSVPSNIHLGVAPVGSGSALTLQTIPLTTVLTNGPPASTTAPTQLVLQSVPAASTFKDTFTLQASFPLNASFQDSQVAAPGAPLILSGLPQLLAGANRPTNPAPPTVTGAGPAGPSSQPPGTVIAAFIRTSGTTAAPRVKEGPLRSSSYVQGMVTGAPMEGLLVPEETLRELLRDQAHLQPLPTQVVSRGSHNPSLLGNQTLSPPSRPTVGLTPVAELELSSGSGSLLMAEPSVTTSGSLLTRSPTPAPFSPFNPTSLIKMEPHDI
# Method in brief: as §1
# ELK4 = target: T9, ELK4 (Homo sapiens, UniProt P28324-2 1-405); settings: protein: recombinant; tags: N-terminal GST; dsDNA, one strand shown
# T9 sequence: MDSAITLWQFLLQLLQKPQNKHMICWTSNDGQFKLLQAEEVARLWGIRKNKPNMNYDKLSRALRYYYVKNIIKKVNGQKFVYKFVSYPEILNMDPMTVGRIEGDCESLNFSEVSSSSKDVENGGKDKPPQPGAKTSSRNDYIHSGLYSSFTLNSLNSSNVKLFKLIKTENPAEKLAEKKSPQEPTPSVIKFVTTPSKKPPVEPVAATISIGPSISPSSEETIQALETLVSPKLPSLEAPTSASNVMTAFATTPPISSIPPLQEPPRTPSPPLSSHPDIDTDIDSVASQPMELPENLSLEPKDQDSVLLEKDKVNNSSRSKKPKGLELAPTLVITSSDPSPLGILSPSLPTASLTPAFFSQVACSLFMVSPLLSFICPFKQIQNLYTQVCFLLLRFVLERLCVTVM
# Method in brief: as §1
# ETV2 = target: T10, ETV2 (Homo sapiens, UniProt O00321 1-342); settings: protein: recombinant; tags: N-terminal GST; dsDNA, one strand shown
# T10 sequence: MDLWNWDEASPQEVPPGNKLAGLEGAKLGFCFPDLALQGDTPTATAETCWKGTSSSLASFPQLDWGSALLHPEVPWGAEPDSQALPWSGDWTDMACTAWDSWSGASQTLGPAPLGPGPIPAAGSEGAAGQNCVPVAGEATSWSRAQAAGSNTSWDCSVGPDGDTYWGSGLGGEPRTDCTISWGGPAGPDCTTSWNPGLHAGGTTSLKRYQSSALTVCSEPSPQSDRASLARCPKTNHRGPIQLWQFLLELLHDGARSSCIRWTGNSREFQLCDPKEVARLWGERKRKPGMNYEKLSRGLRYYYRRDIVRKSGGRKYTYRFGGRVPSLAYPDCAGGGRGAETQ
# Method in brief: as §1
# ELF3 = target: T11, ELF3 (Homo sapiens, UniProt P78545 1-371); settings: protein: recombinant; tags: N-terminal GST; dsDNA, one strand shown
# T11 sequence: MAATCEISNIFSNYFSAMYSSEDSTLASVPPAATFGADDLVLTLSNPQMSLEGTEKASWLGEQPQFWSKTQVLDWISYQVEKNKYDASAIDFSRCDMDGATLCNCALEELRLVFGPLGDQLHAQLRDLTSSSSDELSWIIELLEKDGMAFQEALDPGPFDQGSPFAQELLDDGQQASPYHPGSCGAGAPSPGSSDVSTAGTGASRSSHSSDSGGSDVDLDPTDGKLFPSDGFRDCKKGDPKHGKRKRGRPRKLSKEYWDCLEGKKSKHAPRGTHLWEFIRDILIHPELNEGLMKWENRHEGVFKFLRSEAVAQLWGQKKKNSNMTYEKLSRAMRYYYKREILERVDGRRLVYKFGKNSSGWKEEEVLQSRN
# Method in brief: as §1
# CRX = CRX (Homo sapiens, UniProt O43186 1-299); settings: protein: recombinant; tags: N-terminal GST; dsDNA, one strand shown
# Chain of CRX (O43186 whole entry): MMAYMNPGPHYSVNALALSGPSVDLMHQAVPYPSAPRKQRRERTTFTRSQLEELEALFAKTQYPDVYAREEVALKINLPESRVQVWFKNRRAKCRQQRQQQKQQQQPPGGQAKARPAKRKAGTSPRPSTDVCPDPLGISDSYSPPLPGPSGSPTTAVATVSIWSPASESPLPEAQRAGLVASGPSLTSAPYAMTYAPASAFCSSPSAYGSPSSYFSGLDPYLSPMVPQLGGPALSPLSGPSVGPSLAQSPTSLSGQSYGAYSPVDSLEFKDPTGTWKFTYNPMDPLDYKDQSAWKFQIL
# Method in brief: as §1
# ETV1 = ETV1 (Homo sapiens, UniProt P50549 1-477); settings: protein: recombinant; tags: N-terminal GST; dsDNA, one strand shown
# Chain of ETV1 (P50549 whole entry): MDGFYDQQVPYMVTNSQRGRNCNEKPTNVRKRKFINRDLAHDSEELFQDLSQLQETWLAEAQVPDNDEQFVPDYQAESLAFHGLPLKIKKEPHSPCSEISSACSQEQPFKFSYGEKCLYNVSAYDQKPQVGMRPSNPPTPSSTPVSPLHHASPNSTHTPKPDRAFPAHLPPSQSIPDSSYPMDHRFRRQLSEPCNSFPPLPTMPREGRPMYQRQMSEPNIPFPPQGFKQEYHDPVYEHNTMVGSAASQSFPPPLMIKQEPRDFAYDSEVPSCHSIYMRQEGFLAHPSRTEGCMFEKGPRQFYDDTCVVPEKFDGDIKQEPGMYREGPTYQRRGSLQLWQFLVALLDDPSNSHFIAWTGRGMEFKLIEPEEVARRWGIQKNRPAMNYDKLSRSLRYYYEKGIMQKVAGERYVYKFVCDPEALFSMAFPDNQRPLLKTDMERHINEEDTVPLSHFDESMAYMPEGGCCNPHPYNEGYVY
# Method in brief: as §1
sequence,measurement,setting,value
CCGTCT,binding signal,FLI1,"1.41 fold enrichment (6-mer frequency, TF over GST control)"
same,binding signal,ELK1,"1.32 fold enrichment (6-mer frequency, TF over GST control)"
same,binding signal,GABPA,"1.43 fold enrichment (6-mer frequency, TF over GST control)"
same,binding signal,ERG,"1.28 fold enrichment (6-mer frequency, TF over GST control)"
same,binding signal,ELF1,"1.46 fold enrichment (6-mer frequency, TF over GST control)"
same,binding signal,EHF,"1.34 fold enrichment (6-mer frequency, TF over GST control)"
same,binding signal,SPI1,"1.43 fold enrichment (6-mer frequency, TF over GST control)"
same,binding signal,SPIB,"1.45 fold enrichment (6-mer frequency, TF over GST control)"
same,binding signal,ELK3,"1.36 fold enrichment (6-mer frequency, TF over GST control)"
same,binding signal,FEV,"1.3 fold enrichment (6-mer frequency, TF over GST control)"
same,binding signal,ETV5,"1.36 fold enrichment (6-mer frequency, TF over GST control)"
same,binding signal,HSF1,"1.29 fold enrichment (6-mer frequency, TF over GST control)"
same,binding signal,SPIC,"1.45 fold enrichment (6-mer frequency, TF over GST control)"
same,binding signal,ELF4,"1.37 fold enrichment (6-mer frequency, TF over GST control)"
same,binding signal,ELK4,"1.4 fold enrichment (6-mer frequency, TF over GST control)"
same,binding signal,ETV2,"1.32 fold enrichment (6-mer frequency, TF over GST control)"
same,binding signal,ELF3,"1.25 fold enrichment (6-mer frequency, TF over GST control)"
same,binding signal,CRX,"1.26 fold enrichment (6-mer frequency, TF over GST control)"
same,binding signal,ETV1,"1.38 fold enrichment (6-mer frequency, TF over GST control)"
